Active and inactive are the calls of the source.

In assay [1] the test system is PRMT1 (protein arginine N-methyltransferase 1). The assay can be described thus: small molecules binding arginine methyltransferase PRMT1 – biochemical, small-molecule microarray, 635 nm fluorescence, primary screen (AID 1088).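 Also: binding of Prmt1 protein to compounds spotted on small-molecule microarray slides.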 The following applies: higher = more signal.
Assay [2] can be described thus: growth effects on S. cerevisiae YJM789 – YJM789 clinical isolate, OD600, 24 h, basal, primary screen (AID 1089).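 Also: growth of clinical yeast isolate S. cerevisiae YJM 789 seeded 1000 cells per well; test concentration not given here.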 The following applies: higher = more signal, called active from +8 up or from −8 down.
A short description of assay [3]: S. pombe growth modifiers, basal conditions – strain 972, OD600, 24 h, no modulator, primary screen (AID 1090).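 Also: basal condition with compound alone and no growth modifier present; test concentration not given here.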 Particulars: S. pombe 972 growth, higher = more signal, called active from +8 up or from −8 down.
Assay [4] is described as follows: budding yeast growth modifiers under rapamycin – strain BY4716, OD600, 96 h, primary screen (AID 1091). Also: test concentration not given here. Particulars: S. cerevisiae BY4716 + rapamycin, higher = more signal, called active from +8 up or from −8 down.
The target in assay [5] is Torsin-1A-interacting protein 2 (Homo sapiens) (UniProt Q8NFQ8). Briefly: small molecules binding lysate-expressed LULL1 – cell lysate, human LULL1 lysate, 635/667 nm fluorescence, primary screen (AID 1092).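 Also: probe is lysate of COS7 cells overexpressing human LULL1; score merges per-feature 667 nm fluorescence with signal-to-noise.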 The following applies: small-molecule microarray, hLULL1 lysate binding, 635 nm fluorescence; higher = more signal.
Torsin-1A-interacting protein 2 (Homo sapiens), sequence (Q8NFQ8 whole entry, looked up): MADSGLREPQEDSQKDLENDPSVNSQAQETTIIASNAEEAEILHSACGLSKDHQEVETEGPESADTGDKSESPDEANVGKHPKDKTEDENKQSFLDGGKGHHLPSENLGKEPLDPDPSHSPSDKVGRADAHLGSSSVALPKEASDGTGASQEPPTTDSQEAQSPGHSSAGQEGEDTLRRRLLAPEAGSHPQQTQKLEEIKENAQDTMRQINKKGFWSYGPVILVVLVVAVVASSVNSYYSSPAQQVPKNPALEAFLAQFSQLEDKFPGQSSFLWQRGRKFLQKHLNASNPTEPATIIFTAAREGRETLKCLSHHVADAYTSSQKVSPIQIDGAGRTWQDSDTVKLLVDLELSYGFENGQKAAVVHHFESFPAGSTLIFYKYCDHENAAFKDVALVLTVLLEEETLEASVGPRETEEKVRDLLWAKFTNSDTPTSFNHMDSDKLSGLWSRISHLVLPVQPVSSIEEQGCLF
A short description of assay [6]: optical density change of DRC41 E. coli – strain DRC41, OD650, 24 h, E. coli filamentation project, primary screen (AID 1093).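 Also: MC1000 strain lacking acrAB efflux and sulA so SOS filamentation is blocked; test concentration not given here.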 The following applies: E. coli DRC41 growth, higher = more signal, called active from +8 up or from −8 down.
Assay [7] is described as follows: probe aLefty2 binding to arrayed compounds – biochemical, biotinylated probe, 635/667 nm fluorescence, primary screen (AID 1094).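 Also: score merges spot fluorescence near 667 nm with spot signal-to-noise ratio.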 The following applies: small-molecule microarray, higher = more signal.
Assay [8] relates to Noggin (protein binding on small-molecule microarray). The assay can be described thus: small molecules binding Noggin protein – biochemical, 635/667 nm fluorescence, primary screen (AID 1095).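 Also: score merges 667 nm feature fluorescence with signal to noise over triplicate slides.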 Particulars: 635 nm fluorescence, higher = more signal.
Assay [9] deals with Neurogenic locus notch homolog protein 3 (Homo sapiens) (UniProt Q9UM47). Briefly: small molecules binding NOTCH3 protein – biochemical, 635/667 nm fluorescence, primary screen (AID 1096). The following applies: small-molecule microarray, 635 nm fluorescence, higher = more signal.
Neurogenic locus notch homolog protein 3 (Homo sapiens), sequence (Q9UM47 whole entry, looked up): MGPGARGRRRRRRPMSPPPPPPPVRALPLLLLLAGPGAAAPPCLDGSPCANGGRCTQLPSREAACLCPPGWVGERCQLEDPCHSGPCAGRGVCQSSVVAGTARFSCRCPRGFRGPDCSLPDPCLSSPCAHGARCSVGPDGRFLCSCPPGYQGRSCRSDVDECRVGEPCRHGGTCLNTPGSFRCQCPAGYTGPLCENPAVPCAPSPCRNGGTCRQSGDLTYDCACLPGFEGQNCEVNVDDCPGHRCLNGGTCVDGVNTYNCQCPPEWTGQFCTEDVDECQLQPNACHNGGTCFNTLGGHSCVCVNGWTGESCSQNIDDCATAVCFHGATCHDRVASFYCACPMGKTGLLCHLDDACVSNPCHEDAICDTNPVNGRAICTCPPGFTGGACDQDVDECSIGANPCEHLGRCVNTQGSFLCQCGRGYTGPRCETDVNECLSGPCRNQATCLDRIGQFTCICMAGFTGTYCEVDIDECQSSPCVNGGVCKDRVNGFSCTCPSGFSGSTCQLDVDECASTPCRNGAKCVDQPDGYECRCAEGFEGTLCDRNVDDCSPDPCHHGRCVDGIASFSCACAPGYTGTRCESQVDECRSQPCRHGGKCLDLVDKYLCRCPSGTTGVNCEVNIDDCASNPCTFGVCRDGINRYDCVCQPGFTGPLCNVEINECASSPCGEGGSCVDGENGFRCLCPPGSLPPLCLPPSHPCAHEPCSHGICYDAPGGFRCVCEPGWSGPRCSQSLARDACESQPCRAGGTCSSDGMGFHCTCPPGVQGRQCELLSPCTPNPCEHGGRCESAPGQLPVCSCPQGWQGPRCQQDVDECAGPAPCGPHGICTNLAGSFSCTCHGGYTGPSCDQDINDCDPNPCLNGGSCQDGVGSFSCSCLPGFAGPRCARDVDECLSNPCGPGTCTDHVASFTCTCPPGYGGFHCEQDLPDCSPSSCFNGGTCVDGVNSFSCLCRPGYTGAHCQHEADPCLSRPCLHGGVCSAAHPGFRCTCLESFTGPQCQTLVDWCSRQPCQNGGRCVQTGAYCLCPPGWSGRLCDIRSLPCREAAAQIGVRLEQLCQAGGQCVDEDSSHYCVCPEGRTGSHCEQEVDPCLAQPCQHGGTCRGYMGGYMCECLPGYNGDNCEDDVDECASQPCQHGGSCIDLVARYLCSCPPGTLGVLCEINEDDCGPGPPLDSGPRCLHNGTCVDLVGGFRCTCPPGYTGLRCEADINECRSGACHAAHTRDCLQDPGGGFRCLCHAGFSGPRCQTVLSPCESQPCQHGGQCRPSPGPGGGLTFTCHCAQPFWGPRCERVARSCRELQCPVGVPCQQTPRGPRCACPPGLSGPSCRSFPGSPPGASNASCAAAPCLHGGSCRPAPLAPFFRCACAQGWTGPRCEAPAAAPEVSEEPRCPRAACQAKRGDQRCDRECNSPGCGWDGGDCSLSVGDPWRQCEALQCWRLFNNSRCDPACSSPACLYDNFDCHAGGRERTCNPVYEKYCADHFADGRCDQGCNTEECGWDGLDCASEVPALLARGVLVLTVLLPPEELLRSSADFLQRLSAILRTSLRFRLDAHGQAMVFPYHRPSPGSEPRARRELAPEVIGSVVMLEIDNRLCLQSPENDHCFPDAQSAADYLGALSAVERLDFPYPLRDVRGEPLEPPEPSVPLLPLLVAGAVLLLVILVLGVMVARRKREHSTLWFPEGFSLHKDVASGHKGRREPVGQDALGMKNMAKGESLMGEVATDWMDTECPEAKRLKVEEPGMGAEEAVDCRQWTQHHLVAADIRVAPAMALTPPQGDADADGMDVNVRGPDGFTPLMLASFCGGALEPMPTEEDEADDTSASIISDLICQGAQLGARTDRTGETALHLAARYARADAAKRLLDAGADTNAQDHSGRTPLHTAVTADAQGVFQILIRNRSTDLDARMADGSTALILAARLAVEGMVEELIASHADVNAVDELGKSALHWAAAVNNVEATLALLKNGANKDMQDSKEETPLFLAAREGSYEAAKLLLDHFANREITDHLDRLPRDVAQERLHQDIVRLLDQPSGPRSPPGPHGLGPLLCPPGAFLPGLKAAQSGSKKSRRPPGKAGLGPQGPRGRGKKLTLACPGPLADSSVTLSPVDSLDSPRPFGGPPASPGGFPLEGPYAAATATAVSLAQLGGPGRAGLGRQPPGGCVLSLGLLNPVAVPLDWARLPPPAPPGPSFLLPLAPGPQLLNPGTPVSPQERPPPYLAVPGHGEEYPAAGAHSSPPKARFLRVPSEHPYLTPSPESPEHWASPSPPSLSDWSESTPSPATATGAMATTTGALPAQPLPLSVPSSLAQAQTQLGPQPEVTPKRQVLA
A short description of assay [10]: probe aEGFR binding to arrayed compounds – biochemical, biotinylated probe, 635/667 nm fluorescence, primary screen (AID 1097).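 Also: probe is a biotinylated anti-EGFR antibody binding compounds printed on slides; score combines fluorescence near 667 nm and signal to noise of each spot.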 The following applies: small-molecule microarray, higher = more signal.
For assay [11], the system named is Plasmodium falciparum Sir2 (PF13_0152, Sir2A). The assay can be described thus: Plasmodium falciparum Sir2A binding compounds – biochemical, small-molecule microarray, 635 nm fluorescence, primary screen (AID 1098).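 Also: score merges spot fluorescence intensity with its signal-to-noise ratio.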 The following applies: fluorescence 635 nm, higher = more signal.
Assay [12] is described as follows: probe aDKK1 binding to arrayed compounds – biochemical, biotinylated probe, 635/667 nm fluorescence, primary screen (AID 1099).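 Also: score merges 667nm spot fluorescence with signal to noise across triplicate slides; reference of the scale not given here.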 The following applies: small-molecule microarray, higher = more signal.
Assay [13] can be described thus: probe aCHRDL2 binding to arrayed compounds – biochemical, biotinylated probe, 635/667 nm fluorescence, primary screen (AID 1100). Particulars: small-molecule microarray, higher = more signal.
Assay [14] can be described thus: change in splice reporter luminescence, either direction, cell-based, HEK293, spliceosome inhibition project, primary screen (AID 1101).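 Also: HEK293 cells carrying a splicing-competent luciferase reporter gene; test concentration not given here.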 Particulars: HEK293 splicing luciferase reporter, 24 h, higher = more signal, called active from +8 up or from −8 down.
Assay [15] deals with Fibroblast growth factor 10 (Homo sapiens) (UniProt O15520). The assay can be described thus: compounds binding fibroblast growth factor 10 – biochemical, small-molecule microarray, 635 nm fluorescence, primary screen (AID 1102). The following applies: FGF10 binding, fluorescence 635 nm, higher = more signal.
Fibroblast growth factor 10 (Homo sapiens), sequence (O15520 whole entry, looked up): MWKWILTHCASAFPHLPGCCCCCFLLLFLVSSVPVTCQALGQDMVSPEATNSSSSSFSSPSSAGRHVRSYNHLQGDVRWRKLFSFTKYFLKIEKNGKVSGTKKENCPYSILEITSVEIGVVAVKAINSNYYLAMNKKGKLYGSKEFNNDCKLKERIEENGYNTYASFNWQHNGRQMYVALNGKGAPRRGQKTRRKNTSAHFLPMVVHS
Assay [16] concerns glycogen synthase kinase-3 (GSK3A per assay name; protocol says GSK3B). The assay can be described thus: compounds binding glycogen synthase kinase-3 – biochemical, small-molecule microarray, 635 nm fluorescence, GSK3A, primary screen (AID 1103). Also: the record names both GSK3A and GSK3B. The following applies: fluorescence 635 nm, higher = more signal.
Assay [17] addresses Epidermal growth factor receptor (Homo sapiens) (UniProt P00533). Briefly: compounds binding epidermal growth factor receptor – biochemical, small-molecule microarray, 635 nm fluorescence, primary screen (AID 1104).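 Also: score merges 667 nm emission intensity with spot signal to noise over triplicate slides.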 Particulars: EGFR binding, higher = more signal.
The target of assay [18] is Follistatin-related protein 3 (Homo sapiens) (UniProt O95633). Briefly: compounds binding follistatin-related protein 3 – biochemical, small-molecule microarray, 635 nm fluorescence, primary screen (AID 1105).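 Also: score merges emission near 667 nm and signal to noise per printed spot across three slides.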 The following applies: FSTL3 binding, higher = more signal.
Follistatin-related protein 3 (Homo sapiens), sequence (O95633 whole entry, looked up): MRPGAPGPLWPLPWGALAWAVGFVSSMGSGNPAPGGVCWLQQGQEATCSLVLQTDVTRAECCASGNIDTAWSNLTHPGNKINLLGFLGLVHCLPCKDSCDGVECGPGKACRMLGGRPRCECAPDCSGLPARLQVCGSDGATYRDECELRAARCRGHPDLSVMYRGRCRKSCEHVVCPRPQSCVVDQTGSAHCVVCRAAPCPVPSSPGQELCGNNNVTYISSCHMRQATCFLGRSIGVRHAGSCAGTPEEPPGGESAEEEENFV
In assay [19] the target is Dickkopf-related protein 1 (Homo sapiens) (UniProt O94907). Briefly: small molecules binding DKK1 protein – biochemical, small-molecule microarray, 635 nm fluorescence scan, primary screen (AID 1106).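 Also: score merges emission near 667 nm with signal to noise over three replicate slides.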 The following applies: higher = more signal.
Dickkopf-related protein 1 (Homo sapiens), sequence (O94907 whole entry, looked up): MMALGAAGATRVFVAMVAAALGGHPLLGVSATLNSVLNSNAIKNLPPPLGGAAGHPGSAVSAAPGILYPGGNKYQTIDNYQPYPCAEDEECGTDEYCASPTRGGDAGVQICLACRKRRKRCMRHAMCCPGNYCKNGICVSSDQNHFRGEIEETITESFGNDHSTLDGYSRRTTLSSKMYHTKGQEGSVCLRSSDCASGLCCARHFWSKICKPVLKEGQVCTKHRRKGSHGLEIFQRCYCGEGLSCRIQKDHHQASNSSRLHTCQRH
The subject of assay [20] is Inhibin beta A chain (activin A). Briefly: small molecules binding activin A – biochemical, small-molecule microarray, 635 nm fluorescence scan, primary screen (AID 1107).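 Also: mouse activin A protein probed at 4.33 µg/mL on printed slides; score merges bound-protein fluorescence near 667 nm with spot signal-to-noise.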 The following applies: INHBA, higher = more signal.

Epidermal growth factor receptor (Homo sapiens), sequence (P00533 whole entry, looked up): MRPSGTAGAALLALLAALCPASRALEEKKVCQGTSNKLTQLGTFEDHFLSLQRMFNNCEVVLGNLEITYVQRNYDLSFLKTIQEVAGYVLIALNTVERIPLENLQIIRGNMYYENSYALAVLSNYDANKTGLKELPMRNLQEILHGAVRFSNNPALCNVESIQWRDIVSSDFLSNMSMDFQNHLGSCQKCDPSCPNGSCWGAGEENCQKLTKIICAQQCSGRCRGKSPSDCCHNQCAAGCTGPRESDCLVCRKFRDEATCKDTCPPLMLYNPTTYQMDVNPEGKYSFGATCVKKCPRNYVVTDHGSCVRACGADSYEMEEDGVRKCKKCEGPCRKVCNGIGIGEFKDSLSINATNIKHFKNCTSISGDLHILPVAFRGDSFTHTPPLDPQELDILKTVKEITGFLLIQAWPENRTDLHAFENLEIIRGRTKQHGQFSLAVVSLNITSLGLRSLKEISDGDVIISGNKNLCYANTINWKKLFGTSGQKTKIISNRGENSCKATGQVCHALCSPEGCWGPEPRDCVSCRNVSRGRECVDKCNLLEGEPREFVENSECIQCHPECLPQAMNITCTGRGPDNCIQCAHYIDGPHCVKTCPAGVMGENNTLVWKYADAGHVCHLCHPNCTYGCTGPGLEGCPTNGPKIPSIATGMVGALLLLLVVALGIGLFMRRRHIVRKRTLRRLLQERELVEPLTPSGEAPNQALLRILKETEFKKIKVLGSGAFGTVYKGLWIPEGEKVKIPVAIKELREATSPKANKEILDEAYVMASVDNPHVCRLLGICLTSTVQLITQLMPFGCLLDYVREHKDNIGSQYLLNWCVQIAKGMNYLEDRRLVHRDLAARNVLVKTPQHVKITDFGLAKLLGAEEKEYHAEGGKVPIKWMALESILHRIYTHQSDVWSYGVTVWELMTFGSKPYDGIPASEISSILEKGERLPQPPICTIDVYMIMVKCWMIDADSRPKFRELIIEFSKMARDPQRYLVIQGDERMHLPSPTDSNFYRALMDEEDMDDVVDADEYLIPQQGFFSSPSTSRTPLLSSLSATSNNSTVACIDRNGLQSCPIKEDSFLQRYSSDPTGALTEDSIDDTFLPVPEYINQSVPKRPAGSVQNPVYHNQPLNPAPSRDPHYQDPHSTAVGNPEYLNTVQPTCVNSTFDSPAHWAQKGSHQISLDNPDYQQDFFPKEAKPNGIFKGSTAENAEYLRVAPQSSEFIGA

In the case of `CCOC(=O)C1=C[C@@H](C(C)C)N(S(=O)(=O)c2ccc(C)cc2)[C@H]1c1ccc(C(F)(F)F)cc1`, the composite z-score in [1] was 1.35; in assay [5], 3.17; in assay [7] it was 0.127; in assay [8], 0.745; in [9], 1.05; in [10] it was -0.0122. Moreover, the composite z-score is 0.794 in assay [11]; 0.374 in [12]; 0.703 in assay [13]; 0.896 in assay [15]; 0.898 in assay [16]; 0.593 in [17]. Besides, the figures for the composite z-score in [18], in assay [19] and in [20] were 1.39, 0.441 and 0.372, respectively. The z-score in [2] is 1.43 (inactive); in [3], 1.5 (inactive); in [4], 2.08 (inactive); in assay [6], -0.961 (inactive); in assay [14], 0.317 (inactive).
With `CC(C)C(O)C1C=CC2C(=O)N(c3ccccc3)C(=O)C2N1Nc1ccccc1` (stereo not given), the composite z-score is 1.34 in [1]; 3.42 in [5]; 0.0436 in assay [7]; 0.948 in assay [8]; 1.07 in assay [9]; -0.0023 in [10]. The composite z-score in assay [11] came out at 1.06; in assay [12], 0.584; in assay [13], 0.432; in assay [15], 1.22; in [16], 0.0942; in assay [17] it was 0.34. Further, the values for the composite z-score in [18], in assay [19] and in assay [20] were 1.41, -0.0988 and 0.326, respectively. Moreover, the z-score in assay [2] is 0.0864 (inactive); in assay [3], -2.24 (inactive); in assay [4], 0.108 (inactive); in [6], -0.304 (inactive); in [14], -0.307 (inactive).
For the compound `C=C(COC)/C(=C/C[C@H](OC(=O)c1ccncc1)c1ccc(CO)o1)c1cnc2ccccc2c1`, the composite z-score in [1] was 1.54; in assay [5], 1.34; in [7] it was -0.114; in [8], 0.84; in [9], 1.09; in assay [10], -0.0805. In addition, the composite z-score was 0.296 in assay [11]; -0.155 in assay [12]; -0.137 in [13]; 1.12 in assay [15]; 0.986 in [16]; 0.387 in assay [17]. For the same compound, the composite z-score worked out at 1.34 in assay [18], 0.348 in [19] and 1.81 in assay [20]. The z-score was 0.685 (inactive) in assay [2]; -0.694 (inactive) in assay [3]; 0.662 (inactive) in assay [4]; -0.148 (inactive) in [6]; 0.801 (inactive) in assay [14].
On to `CC(=O)NCCCC[C@@H]1NC(=O)[C@@H]2C[C@H](C(=O)NCCCCCN)[C@H](c3ccc(O)cc3)N2C1=O`, for which the composite z-score was found to be 1.32 in assay [1]; 2.25 in assay [5]; 0.5 in assay [7]; 0.61 in [8]; 1.14 in [9]; 0.328 in assay [10]. The composite z-score amounted to 1.49 in [11]; 1.07 in assay [12]; 0.656 in assay [13]; 1.23 in assay [15]; 1.28 in [16]; 0.662 in assay [17]. The figures for the composite z-score in assay [18], in assay [19] and in [20] were 1.02, 1.33 and 1.26, respectively. Besides, the z-score in [2] was 0.0163 (inactive); in assay [3], -0.747 (inactive); in assay [4], 0.536 (inactive); in assay [6] it was 2.29 (inactive); in [14], 0.194 (inactive).
In the case of `O=C1O[C@H](c2ccccc2)[C@H](c2ccccc2)N2[C@H]1[C@@H](C(=O)O)[C@]1(C(=O)Nc3ccc(C#CCCO)cc31)[C@H]2c1ccccc1OCCO`, the composite z-score in [1] was 1.09; in assay [5] it was 2.97; in assay [7], -0.13; in assay [8], 0.55; in [9], 0.116; in [10], -0.204. Also, the composite z-score in assay [11] is 0.582; in assay [12], -0.445; in assay [13], 0.094; in [15] it was 0.258; in [16], -0.532; in assay [17], -0.329. The results for the composite z-score in [18], in [19] and in assay [20] were -0.224, -0.0493 and 0.671, respectively. The z-score in assay [2] was 0.642 (inactive); in assay [3], -0.495 (inactive); in assay [4], 0.224 (inactive); in assay [6], 0.18 (inactive); in assay [14], -0.888 (inactive).

Source of the values: PubChem BioAssay.
